Test results as given in PubChem BioAssay (Tox21).
Values without a mark were called inactive. Inconclusive results are not listed. A call without a number means that no potency is given here. Calls of active or inactive are those of the source. Calls come from the whole dose curve; as a rule, active = well fitted curve in the direction sought with a large enough effect in the repeat runs; inconclusive = weak or mixed curves; inactive = no such curve, though single readings can be large; an effect the other way counts as inactive or inconclusive.

How the values were obtained:
[1] = Caspase-3/7 induction in HepG2 cells by small molecules, qHTS assay (AID 1346978); note: nearly all actives have a fitted effect of over 15% in size
How it was run: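 Wild-type HepG2 cells, 2,000/well, settled 5 hr at 37 C and 5% CO2, then compound-treated for 17 hr; caspase-3/7 activity read by luminescent Caspase-Glo 3/7 after 30 min at room temperature.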

[2] = Caspase-3/7 induction in CHO-K1 cells by small molecules, qHTS cell viability counter screen (AID 1346979); note: nearly all actives have a fitted effect of over 35% in size; note: potency is the fitted concentration of half-maximal effect
How it was run: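 Viability readout by fluorescence (CellTiter-Fluor) on wild-type CHO-K1 cells exposed for 16hr at 37C and 5% CO2 to compounds delivered in DMSO; reagent incubated 1hr before reading.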

[3] = Caspase-3/7 induction in CHO-K1 cells by small molecules, qHTS assay (AID 1346980); note: nearly all actives have a fitted effect of over 15% in size
How it was run: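 Wild-type CHO-K1 cells exposed to compounds for 17hr at 37 C, 5% CO2. Caspase-3/7 activity then measured by Caspase-Glo 3/7 luminescence after 30min at room temperature.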

[4] = Caspase-3/7 induction in HepG2 cells by small molecules, qHTS cell viability counter screen (AID 1346981); note: nearly all actives have a fitted effect of over 30% in size; note: potency is the fitted concentration of half-maximal effect; for activity change, negative = cytotoxicity: series mostly up to about 92 µM
How it was run: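 The parent HepG2 line is plated at 2,000 cells per well and rested 5 hr before compound pinning from DMSO stocks. Following a 16-hr treatment at 37 C, a fluorogenic live-cell substrate (CellTiter-Fluor) reports viability after 1 hr.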

[5] = target: Nuclear receptor subfamily 1 group I member 2 (Homo sapiens) (UniProt O75469); assay: Human pregnane X receptor (PXR) small molecule agonists, qHTS assay (AID 1346982); note: nearly all actives have a fitted effect of over 35% in size; note: potency is the fitted concentration of half-maximal effect
Sequence of Nuclear receptor subfamily 1 group I member 2 (Homo sapiens) (O75469 whole entry, looked up): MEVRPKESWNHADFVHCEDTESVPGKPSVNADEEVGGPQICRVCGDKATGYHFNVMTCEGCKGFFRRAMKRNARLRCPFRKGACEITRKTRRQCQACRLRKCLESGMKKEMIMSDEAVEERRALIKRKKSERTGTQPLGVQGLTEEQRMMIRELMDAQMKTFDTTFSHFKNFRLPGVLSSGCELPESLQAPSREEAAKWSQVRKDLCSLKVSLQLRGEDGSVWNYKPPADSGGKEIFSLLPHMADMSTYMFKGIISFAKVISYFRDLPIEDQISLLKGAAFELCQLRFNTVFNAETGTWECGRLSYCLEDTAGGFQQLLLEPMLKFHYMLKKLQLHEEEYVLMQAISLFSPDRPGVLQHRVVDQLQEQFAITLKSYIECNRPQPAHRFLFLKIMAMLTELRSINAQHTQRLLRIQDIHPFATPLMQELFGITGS
How it was run: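 After plating in 5% charcoal-stripped FBS and a 5 hr rest, PXR-Luc HepG2 cells received compounds in DMSO. Following 24 hr at 37 C, ONE-Glo was added and light output read.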

[6] = target: Nuclear receptor subfamily 1 group I member 2 (Rattus norvegicus) (UniProt Q9R1A7); assay: Rat pregnane X receptor (rPXR) activation by small molecules, qHTS assay (AID 1346983); conditions: rPXR luciferase reporter cells, One-Glo luminescence, 24 h; max activation: hits give high values; note: nearly all actives have a fitted effect of over 20% in size
Sequence of Nuclear receptor subfamily 1 group I member 2 (Rattus norvegicus) (Q9R1A7 whole entry, looked up): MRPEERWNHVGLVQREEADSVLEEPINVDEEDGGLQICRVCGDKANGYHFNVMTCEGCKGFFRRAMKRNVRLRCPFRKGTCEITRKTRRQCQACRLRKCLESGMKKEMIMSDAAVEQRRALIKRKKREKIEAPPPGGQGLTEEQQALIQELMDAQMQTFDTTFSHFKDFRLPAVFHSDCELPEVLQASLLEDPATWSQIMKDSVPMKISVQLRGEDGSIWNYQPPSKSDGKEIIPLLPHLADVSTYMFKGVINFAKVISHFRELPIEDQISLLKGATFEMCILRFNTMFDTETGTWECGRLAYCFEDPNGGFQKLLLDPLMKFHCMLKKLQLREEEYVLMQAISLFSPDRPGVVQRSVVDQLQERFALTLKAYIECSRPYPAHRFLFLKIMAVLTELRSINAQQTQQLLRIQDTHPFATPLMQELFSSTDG
How it was run: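 Cell-based rPXR activation assay: rPXR cells, 2,000 per well, rested 5hr at 37 C, then exposed to compounds in DMSO for 24 hr at 37 C. Luciferase activity read by One-Glo luminescence after 30 min at room temperature.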

[7] = target: Nuclear receptor subfamily 1 group I member 2 (Homo sapiens) (UniProt O75469); assay: CYP3A4 induction through human pregnane X receptor (PXR) by small molecules, qHTS assay (AID 1346984); note: nearly all actives have a fitted effect of over 40% in size
How it was run: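 Human PXR activation is tracked via CYP3A4 promoter-luciferase in DPX-2 (HepG2) cells. Compounds treat cells for 24hr at 37C, and luminescence is read after One-Glo.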

[8] = target: Nuclear receptor subfamily 1 group I member 2 (Homo sapiens) (UniProt O75469); assay: Human pregnane X receptor (PXR) activation by small molecules, qHTS assay (AID 1346985); note: nearly all actives have a fitted effect of over 40% in size
How it was run: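 DPX-2 cells (HepG2 co-transfected with a PXR response element and a CYP3A4-promoter luciferase construct) were seeded at 2,000 per well, rested 5 hr at 37C, then exposed to DMSO-dissolved compounds for 24 hr. Activation was read as luciferase luminescence.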

[9] = target: Cytochrome P450 2D6 (Homo sapiens) (UniProt P10635); assay: Cytochrome P450 Family 2 Subfamily D Member 6 (CYP2D6) small molecule antagonists: luciferase reporter qHTS assay (AID 1671196); note: nearly all actives have a fitted effect of over 50% in size; note: potency is the fitted concentration of half-maximal effect; for activity change, negative = inhibition: series mostly up to about 120 µM
Sequence of Cytochrome P450 2D6 (Homo sapiens) (P10635 whole entry, looked up): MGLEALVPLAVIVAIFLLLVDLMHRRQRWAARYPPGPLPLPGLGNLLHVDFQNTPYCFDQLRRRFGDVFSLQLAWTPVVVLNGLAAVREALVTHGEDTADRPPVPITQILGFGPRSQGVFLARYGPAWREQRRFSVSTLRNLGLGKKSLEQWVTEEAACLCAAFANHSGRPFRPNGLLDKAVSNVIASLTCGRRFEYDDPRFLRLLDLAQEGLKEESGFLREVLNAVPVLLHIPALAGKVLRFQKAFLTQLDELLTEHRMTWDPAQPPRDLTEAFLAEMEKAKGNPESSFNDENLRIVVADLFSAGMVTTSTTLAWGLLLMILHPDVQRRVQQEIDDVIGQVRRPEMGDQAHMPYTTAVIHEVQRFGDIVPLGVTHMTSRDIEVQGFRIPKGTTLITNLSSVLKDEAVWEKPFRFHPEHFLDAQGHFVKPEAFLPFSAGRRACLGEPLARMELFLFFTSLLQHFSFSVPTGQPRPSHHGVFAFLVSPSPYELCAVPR
How it was run: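 Quantitative HTS of Tox21 chemicals against CYP2D6 using a luminescent proluciferin substrate. After NADPH addition, 1 h room-temperature reaction; luminescence recorded 20 min post detection reagent.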

[10] = target: Cytochrome P450 2C19 (Homo sapiens) (UniProt P33261); assay: Cytochrome P450 Family 2 Subfamily C Member 19 (CYP2C19) small molecule antagonists: luciferase reporter qHTS assay (AID 1671197); note: nearly all actives have a fitted effect of over 65% in size; note: potency is the fitted concentration of half-maximal effect; for activity change, negative = inhibition: series mostly up to about 120 µM
Sequence of Cytochrome P450 2C19 (Homo sapiens) (P33261 whole entry, looked up): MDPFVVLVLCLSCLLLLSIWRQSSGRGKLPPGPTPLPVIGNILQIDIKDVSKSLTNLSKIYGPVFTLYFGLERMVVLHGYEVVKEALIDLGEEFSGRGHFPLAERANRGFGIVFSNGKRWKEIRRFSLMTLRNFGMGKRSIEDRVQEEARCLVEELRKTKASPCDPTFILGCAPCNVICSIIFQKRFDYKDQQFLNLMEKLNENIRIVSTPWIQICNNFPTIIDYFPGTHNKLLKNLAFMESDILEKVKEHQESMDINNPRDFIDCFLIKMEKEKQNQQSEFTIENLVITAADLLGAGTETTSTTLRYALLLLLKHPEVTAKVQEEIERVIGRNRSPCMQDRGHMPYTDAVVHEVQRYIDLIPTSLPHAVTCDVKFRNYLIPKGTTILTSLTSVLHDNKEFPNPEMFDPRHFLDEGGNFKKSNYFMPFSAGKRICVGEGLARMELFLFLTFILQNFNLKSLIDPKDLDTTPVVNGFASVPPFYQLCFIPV
How it was run: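 Relative luminescence units recorded 20 min after the detection reagent stopped a 1 h, 37C CYP2C19 reaction on proluciferin substrate, which was started by NADPH regeneration following 10 min room-temperature compound preincubation; ketoconazole positive control.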

Compound	Potency [1]	Potency [2]	Potency [3]	Potency [4]	Potency [5]	caspase activation [1]	activity change, negative = cytotoxicity [2]	caspase-3/7 activation [3]	activity change, negative = cytotoxicity [4]	activation [5]	max activation [6]	Potency [7]	Potency [8]	activity change, negative = inhibition [9]	Potency [10]	Potency [9]
CCCCC(CC)COC(=O)COc1ccc(Cl)cc1Cl (configuration not stated)	inactive	inactive	inactive	inactive	inactive											
Cc1[nH]c(C)c(Cl)c(=O)c1Cl						0.0051% [at 19 µM]	1.93% [at 19 µM]	-0.964% [at 19 µM]	-0.581% [at 19 µM]	-7.31% [at 19 µM]	-3.17%	inactive	inactive	-9.89% [at 23.6 µM]	inactive	
O=[N+]([O-])c1ccc(NCCO)c(OCCO)c1	inactive	48.6 µM (active)	inactive	27.3 µM (active)	inactive											inactive
CCOCC(O)COc1ccc(NC(=O)CC[S+](C)C)cc1 (configuration not stated)	inactive	inactive	inactive	inactive	inactive						-0.952%	inactive	inactive			
Cc1oc(-c2ccccc2)nc1CCOc1cccc2c1ccn2CCC(=O)O	inactive	34.4 µM (active)	inactive	34.4 µM (active)	inactive											inactive
COc1ccnc(CS(=O)c2nc3ccc(OC(F)F)cc3[nH]2)c1OC (configuration not stated)	inactive	inactive	inactive	inactive	inactive						0.184%					2.75 µM (active)
O=C1C(O)=C(O)C(=O)C(O)=C1O	inactive	inactive	inactive	inactive	inactive						-2.91%	inactive	inactive		inactive	inactive
N=c1ccn2c(n1)O[C@H]1[C@H](O)[C@@H](CO)O[C@H]12	inactive	inactive	inactive	inactive	inactive						4.22%		inactive		inactive	inactive
C[N+]1(CC2COC(c3ccccc3)(C3CCCCC3)O2)CCCCC1 (configuration not stated)	inactive	inactive	inactive	inactive	inactive						-1.36%	inactive	inactive		inactive	0.977 µM (active)
CC(=O)NO	inactive	inactive	inactive	inactive	inactive						-0.0404%	inactive	inactive		inactive	inactive
O=[N+]([O-])c1ccc2[nH]ncc2c1	inactive	inactive	inactive	inactive	inactive											inactive
O=C(O)C(S)C(S)C(=O)O (configuration not stated)	inactive	inactive	inactive	inactive	inactive						-9.28%	inactive	inactive		inactive	inactive
C#CCN(C)CCCOc1ccc(Cl)cc1Cl	inactive	inactive	inactive	inactive	29.8 µM (active)						-1.33%		inactive		3.89 µM (active)	1.55 µM (active)
CC(C)(O)c1ccc(CNC(=O)c2cccnc2Oc2ccc(F)cc2)cc1	inactive	inactive	inactive	inactive	54.5 µM (active)											inactive
Nc1ccc(S(=O)(=O)Nc2ccccc2)cc1	inactive	inactive	inactive	inactive	inactive						-5.46%	inactive	inactive			
CC(CSC(=O)c1ccccc1)C(=O)N1C[C@@H](Sc2ccccc2)C[C@H]1C(=O)O (some centres not stated)						0.287% [at 19 µM]	-1.81% [at 19 µM]	0.0462% [at 19 µM]	-2.03% [at 19 µM]	21.6% [at 19 µM]	-2.82%	inactive	inactive	2.02% [at 23.6 µM]	inactive	
c1ccc(CNCCNCc2ccccc2)cc1	inactive	inactive	inactive	inactive	inactive						-3.63%	inactive	inactive		7.76 µM (active)	0.776 µM (active)
Nc1ncn([C@H]2C[C@H](O)[C@@H](CO)O2)c(=O)n1	inactive	inactive	inactive	inactive	inactive						10.4%	inactive	inactive		inactive	inactive
NCC(=O)CCC(=O)O	inactive	inactive	inactive	inactive	inactive						-1.79%	inactive	inactive		inactive	inactive
Cc1ncc(CO)c(C=O)c1O	inactive	inactive	inactive	inactive	inactive						-0.222%	inactive	inactive		inactive	inactive
OCc1cc(C(O)CNCCCCCCOCCCCc2ccccc2)ccc1O (configuration not stated)	inactive	23.7 µM (active)	inactive	26.6 µM (active)	inactive						0.017%		inactive		inactive	
CCC(C)O (configuration not stated)	inactive	inactive	inactive	inactive												
